Results reported in the supplement of paper PMC12669032.
A number with no mark means an inactive call.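 How the source made its calls: active = AUC reduced over 20% with Padj below 0.05 in at least 2 of 3 replicates; inactive = otherwise.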

Columns and labels:
Assay in all cases: growth AUC relative to DMSO control (median of replicates) (fraction); higher = more growth (less inhibition), active = hit call of the paper
Conditions in all cases: 20 µM; 24 h
Akkermansia muciniphila = test system: Akkermansia muciniphila
In short: (§1)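 For each compound at 20 µM (1% DMSO), gut bacterial monocultures seeded at OD600 0.05 grew anaerobically in mGAM at 37 °C in round-bottom 96-well plates. Hourly OD600 readings over 24 h gave growth curves whose minimum OD was set to 0. Area under these curves was normalised to the plate median of solvent-only wells, or to row and column medians on the industrial chemical plate. Values are medians of three biological replicates grown on separate days.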

Bacteroides caccae = test system: Bacteroides caccae
In short: as §1

Bacteroides clarus = test system: Bacteroides clarus
In short: as §1

Bacteroides dorei = test system: Bacteroides dorei
In short: as §1

Bacteroides stercoris = test system: Bacteroides stercoris
In short: as §1

[1] = test system: Bacteroides thetaiotaomicron
In short: as §1

Bacteroides uniformis = test system: Bacteroides uniformis
In short: as §1

[2] = test system: Bifidobacterium longum subsp. longum
In short: as §1

Clostridium difficile = test system: Clostridium difficile
In short: as §1

Collinsella aerofaciens = test system: Collinsella aerofaciens
In short: as §1

Row | SMILES | growth AUC (Akkermansia muciniphila) | growth AUC (Bacteroides caccae) | growth AUC (Bacteroides clarus) | growth AUC (Bacteroides dorei) | growth AUC (Bacteroides stercoris) | growth AUC [1] | growth AUC (Bacteroides uniformis) | growth AUC [2] | growth AUC (Clostridium difficile) | growth AUC (Collinsella aerofaciens)
1 | CC1(C)C(C=C(Cl)Cl)C1C(=O)OC(C#N)c1cccc(Oc2ccccc2)c1 (mixture of isomers) | 1.14 | 0.963 | 1 | 0.996 | 1.11 | 0.981 | 1.01 | 0.984 | 1.04 | 0.966
2 | CNc1nc(C)c(C)c(OC(=O)N(C)C)n1 | 0.975 | 0.99 | 0.953 | 1.02 | 0.963 | 0.986 | 1.04 | 1.04 | 0.987 | 0.994
3 | COP(=S)(OC)Oc1ccc(C#N)cc1 | 1.1 | 1 | 1.03 | 1.04 | 1.02 | 0.989 | 1.04 | 1.01 | 1.03 | 1.01
4 | ClC1(Cl)C2(Cl)C3(Cl)C4(Cl)C(Cl)(Cl)C5(Cl)C3(Cl)C1(Cl)C5(Cl)C24Cl (stereo not given) | 0.866 | 0.966 | 0.972 | 1.01 | 1.06 | 1 | 0.937 | 0.846 | 1 | 0.94
5 | Clc1ccccc1-c1nnc(-c2ccccc2Cl)nn1 | 0.748 | 0.892 | 0.969 | 0.974 | 1.25 | 0.999 | 0.974 | 0.825 | 0.997 | 0.942
6 | CCOP(=S)(OCC)Oc1ccc(S(C)=O)cc1 (stereo not given) | 0.951 | 0.974 | 0.967 | 0.985 | 0.951 | 0.968 | 0.993 | 0.97 | 0.994 | 1.05
7 | O.[Br-].[Br-].c1cc[n+]2c(c1)-c1cccc[n+]1CC2 | 0.784 | 0.612 (active) | 0.992 | 0.996 | 1.01 | 1.01 | 0.984 | 1.02 | 0.912 | 0.995
8 | CC(C)[C@@H](Nc1ccc(C(F)(F)F)cc1Cl)C(=O)OC(C#N)c1cccc(Oc2ccccc2)c1 (stereo not given in full) | 1.09 | 1.02 | 1.04 | 1.04 | 1.01 | 0.994 | 1.01 | 1.02 | 1.04 | 0.933
9 | ClC1=C(Cl)C2(Cl)C(CBr)CC1(Cl)C2(Cl)Cl (stereo not given) | 1.02 | 1.04 | 1.02 | 0.999 | 1.02 | 1.01 | 0.982 | 1.01 | 0.985 | 0.957
10 | COP(=S)(OC)Oc1ccc(Sc2ccc(OP(=S)(OC)OC)cc2)cc1 | 0.994 | 0.986 | 1.04 | 0.979 | 1.08 | 1.04 | 0.968 | 0.94 | 0.996 | 0.992
11 | CC1(C)[C@H](/C=C(\Cl)C(F)(F)F)[C@@H]1C(=O)O[C@@H](C#N)c1cccc(Oc2ccccc2)c1 | 1.14 | 0.983 | 0.994 | 0.972 | 0.971 | 0.997 | 0.984 | 0.963 | 0.988 | 0.932
12 | CCCCOC(=O)N(C)SN(C)C(=O)Oc1cccc2c1OC(C)(C)C2 | 1.03 | 1.02 | 0.969 | 1.01 | 1.08 | 1.04 | 1 | 1.11 | 0.992 | 1.01
13 | COCC(C)N(C(=O)CCl)c1c(C)csc1C (stereo not given) | 1.35 | 1.03 | 1.01 | 0.929 | 1.04 | 0.973 | 0.93 | 0.841 | 0.847 | 0.922
14 | CC(C)(C)C(O)/C(=C/c1ccc(Cl)cc1Cl)n1cncn1 (mixture of isomers) | 1 | 0.869 | 0.947 | 0.854 | 1.32 | 0.88 | 0.874 | 1.02 | 0.964 | 1.03
15 | Cc1cc(Cl)ccc1OCC(=O)O.O.[Na] | 1.25 | 0.981 | 1.01 | 0.921 | 1.02 | 1.05 | 0.993 | 1.05 | 1.02 | 0.98
16 | Clc1cc(Cl)c(Cl)cc1Cl | 1.01 | 0.997 | 0.987 | 0.981 | 1.14 | 0.982 | 1.01 | 1.07 | 0.98 | 1.01
17 | O=C(Nc1ccccc1)c1ccccc1I | 0.823 | 1.03 | 1 | 0.994 | 1.05 | 1.01 | 0.975 | 1.03 | 1.08 | 1.07
18 | CS(=O)(=O)c1ccc(C(=O)C2C(=O)CCCC2=O)c(Cl)c1 | 0.92 | 1.01 | 1.01 | 1.01 | 1.04 | 1.01 | 1 | 0.967 | 1.11 | 1.05
19 | CCCCCCCCCCCCCN1CC(C)OC(C)C1 (stereo not given) | 0.931 | 0.969 | 1 | 1.01 | 1.03 | 0.993 | 0.982 | 0.908 | 0.923 | 0.941
20 | N#CCNC(=O)c1cnccc1C(F)(F)F | 0.888 | 1.01 | 0.959 | 1 | 0.966 | 0.988 | 0.99 | 0.961 | 0.99 | 1.01
21 | O=C(NCCc1ncc(C(F)(F)F)cc1Cl)c1ccccc1C(F)(F)F | 0.849 | 0.978 | 1.01 | 1 | 0.951 | 0.973 | 0.987 | 0.974 | 0.996 | 1
22 | COP(=S)(OC)Oc1cc(Cl)c(I)cc1Cl | 1.09 | 0.999 | 0.959 | 0.985 | 1.04 | 0.964 | 0.954 | 0.918 | 0.937 | 0.941
23 | COC(=O)c1sccc1S(=O)(=O)NC(=O)Nc1nc(C)nc(OC)n1 | 1.13 | 0.932 | 0.994 | 0.875 | 0.961 | 0.924 | 1.03 | 1.09 | 0.944 | 0.898
24 | Cc1c(N)cccc1N | 0.946 | 0.969 | 1.04 | 1 | 1.18 | 0.992 | 1 | 1 | 1 | 1.04
25 | COc1ccc(/C(=C/C(=O)N2CCOCC2)c2ccc(F)cc2)cc1OC | 0.998 | 1.05 | 0.959 | 0.953 | 0.921 | 0.997 | 0.984 | 0.958 | 1 | 0.952
26 | CNC(=O)O/N=C/C(C)(C)S(C)=O (stereo not given) | 0.978 | 1.04 | 0.991 | 1.01 | 1.02 | 0.988 | 1.03 | 0.935 | 1.01 | 1.02
27 | CNC(=O)Oc1ccccc1C(C)C | 1.08 | 1.01 | 1.04 | 1.03 | 1.23 | 1.01 | 1.01 | 0.965 | 1.02 | 0.986
28 | OC(c1ccc(F)cc1)(c1cncnc1)c1ccccc1Cl (stereo not given) | 0.95 | 0.993 | 0.951 | 0.966 | 0.991 | 0.942 | 0.954 | 1.01 | 0.966 | 0.988
29 | COP(=O)(OC)O/C(=C\Cl)c1ccc(Cl)cc1Cl | 1.11 | 0.975 | 1.02 | 1.03 | 1.02 | 0.969 | 1.01 | 1.02 | 0.97 | 0.997
